High-throughput results as filed in PubChem BioAssay.
The full list was thinned out, with hits kept by preference.
KDM5B inh: blocks human KDM5B histone demethylase activity; AID 1347165; Potency, µM (highest dose often 57.7 µM), hits mostly inhibitors; KDM5B demethylase, FDH-coupled NADH fluorescence (FDH is formaldehyde dehydrogenase); 220,000 compounds, 2.6% hits; active = well fitted inhibition curve with a large enough effect; note: 0% is about no effect; nearly all actives have a fitted effect of over 70% in size
Target sequence (Q9UGL1 whole entry, looked up): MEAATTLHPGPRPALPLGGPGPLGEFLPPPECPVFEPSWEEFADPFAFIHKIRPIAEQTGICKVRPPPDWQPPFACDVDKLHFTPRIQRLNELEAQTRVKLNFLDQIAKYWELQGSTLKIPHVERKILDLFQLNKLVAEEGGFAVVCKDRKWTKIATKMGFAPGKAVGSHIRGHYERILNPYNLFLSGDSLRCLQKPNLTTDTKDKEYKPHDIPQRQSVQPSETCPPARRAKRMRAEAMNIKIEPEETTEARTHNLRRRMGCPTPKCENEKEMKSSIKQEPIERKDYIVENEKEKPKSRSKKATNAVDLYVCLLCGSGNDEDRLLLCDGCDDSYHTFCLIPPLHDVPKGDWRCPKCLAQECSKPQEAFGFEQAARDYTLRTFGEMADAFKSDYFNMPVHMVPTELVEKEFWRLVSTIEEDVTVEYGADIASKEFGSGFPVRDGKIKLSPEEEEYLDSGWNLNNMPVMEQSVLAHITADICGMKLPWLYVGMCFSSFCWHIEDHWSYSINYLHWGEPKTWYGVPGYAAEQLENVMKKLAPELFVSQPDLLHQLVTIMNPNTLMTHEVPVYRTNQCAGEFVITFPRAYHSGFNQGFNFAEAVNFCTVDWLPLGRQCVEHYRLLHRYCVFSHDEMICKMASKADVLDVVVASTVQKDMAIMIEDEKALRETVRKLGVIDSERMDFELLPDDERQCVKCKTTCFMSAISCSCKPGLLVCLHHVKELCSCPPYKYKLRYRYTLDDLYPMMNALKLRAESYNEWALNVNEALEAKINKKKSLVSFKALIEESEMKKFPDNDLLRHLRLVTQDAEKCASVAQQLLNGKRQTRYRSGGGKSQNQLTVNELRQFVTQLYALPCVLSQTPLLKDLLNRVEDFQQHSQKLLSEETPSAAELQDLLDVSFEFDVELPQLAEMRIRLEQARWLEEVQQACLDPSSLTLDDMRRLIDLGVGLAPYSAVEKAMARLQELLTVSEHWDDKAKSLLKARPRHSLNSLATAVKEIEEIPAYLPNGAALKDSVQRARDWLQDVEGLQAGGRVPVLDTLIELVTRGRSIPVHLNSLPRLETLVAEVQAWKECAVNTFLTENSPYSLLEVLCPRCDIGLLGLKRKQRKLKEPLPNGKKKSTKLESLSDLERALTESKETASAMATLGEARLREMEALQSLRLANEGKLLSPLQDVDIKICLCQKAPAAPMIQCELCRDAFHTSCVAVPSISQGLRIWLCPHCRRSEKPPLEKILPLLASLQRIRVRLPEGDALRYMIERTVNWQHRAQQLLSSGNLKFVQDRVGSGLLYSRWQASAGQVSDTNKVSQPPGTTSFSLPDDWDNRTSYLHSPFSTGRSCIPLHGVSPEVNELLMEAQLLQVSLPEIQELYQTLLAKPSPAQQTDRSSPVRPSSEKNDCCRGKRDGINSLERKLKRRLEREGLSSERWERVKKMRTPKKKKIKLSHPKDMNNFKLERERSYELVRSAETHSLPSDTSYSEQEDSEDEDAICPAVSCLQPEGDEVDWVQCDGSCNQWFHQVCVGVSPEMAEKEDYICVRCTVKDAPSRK
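Compound dilutions met 200 nM (final) KDM5BΔAP for 10 min at room temperature before substrate addition. The substrate mix held 12.5 µM H3K4me3 with cofactors 25 µM α-ketoglutarate and 50 µM Fe²⁺. NADH signal gain over 30 min defined activity.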
Numbers without * were called inactive; i = inactive; ! = not active in a repeat. Potency is the fitted concentration of half-maximal effect.

SMILES	KDM5B inh
Cc1ocnc1C(=O)N1CCC2(CC1)CN(CC(C)c1ccccc1)C(=O)O2 (stereo not given)	i
CN(C)C(=O)c1cccnc1OC1CCN(C(=O)C2CCOCC2)CC1	i
COc1ncccc1-c1cnc2[nH]cc(CC(=O)Nc3ccncc3)c2c1	40µM*
CN(Cc1cnn(C)c1)c1ccc(-c2nc(COc3ccccc3)no2)cn1	i
CC(=O)n1cc(N(C(=O)CCl)c2ccc(C)cc2)c2ccccc21	i
Cc1cc(C)c(/C=C/c2onc(C)c2S(=O)(=O)N2CCC(C(=O)NCC(C)c3ccccc3)CC2)c(C)c1 (stereo not given)	i
O=C1Nc2cc(Cl)ccc2C(=O)N2CC[C@H](NS(=O)(=O)c3cccs3)[C@@H]12	i
COc1cccc(N2CCN(C(=O)c3cn(-c4ccccc4)nc3-c3cccnc3)CC2)c1	i
CCN(C(=O)CN1C(=O)NC2(CCCCC2)C1=O)c1ccccc1	i
CN(CC(=O)NCC(F)(F)F)C1CCCc2ccccc21 (stereo not given)	i
COc1cc(=O)n(-c2ccccc2C)nc1C(=O)NCc1ccc2c(c1)OCO2	i
Fc1ccc(-c2nnc3ccc(N4CCN(Cc5ccccc5)CC4)nn23)nc1	i
CC(=O)Nc1cccc(-c2nc3cc(Cl)cc(Cl)c3o2)c1	i
O=C(Cc1ccccc1F)N1CCC2(CC1)CN(c1ccncn1)CC2CO (stereo not given)	i
Fc1ccc(CN2CCn3c(nnc3C3CCCNC3)C2)cc1 (stereo not given)	25µM*!
O=C(NCCCn1ccnc1)c1c(F)cccc1F	i
O=C(NCc1ccc2c(c1)OCO2)C1COC2(CCCCC2)N1C(=O)Cc1cccs1 (stereo not given)	i
Cc1ccc(CNC(=O)c2ccc3c(c2)CN(C2CCSCC2)CCO3)cc1	i
Cn1ccc(C(=O)NCc2nnc3n2C(C(=O)NCc2ccc(F)cc2)CC3)n1 (stereo not given)	i
COc1ccc(CN2CCOc3nc(-c4ccc(F)cc4F)ncc3C2=O)cc1	i
O=c1ncn(CC2CC2)c2ccc(-c3ccc(Cl)cc3)nc12	40µM*
N#Cc1cccc(NC(=O)CCSc2ccc(Cl)cc2)c1	i
O=C(NCCc1ccc(Cl)cc1)c1nc(-c2cccc(F)c2)c2cnccn12	28µM*
CCOc1cccc2cc(S(=O)(=O)N3CCCCCC3)c(=O)oc12	i
CC(C)c1cnc2c(c1SCC(=O)Nc1ccccc1C(F)(F)F)c(=O)n(C)c(=O)n2C	i
SMILES	KDM5B inh
CCc1noc(-c2ccn3c(CNC(=O)CCc4cccc(OC)c4)nnc3c2)n1	28µM*
CCCn1c(C)cc(C(=O)CN2C(=O)c3ccccc3C2=O)c1C	i
c1ccc(CN2CCNc3cnc(-c4ccc(N5CCOCC5)cc4)cc3C2)cc1	35µM*
Cc1cccc(OCC(=O)N[C@@H]2CN(c3ccncn3)C[C@H]2CN(C)C)c1	i
CC(C)(C)c1nc(C(=O)NCCc2ccc(Cl)cc2)n2ccncc12	79µM*
COc1cccc(CN2CCCC3(CCN(c4cc(C)nc(N)n4)C3)C2)c1OC (stereo not given)	i
O=C(O)c1cc(NS(=O)(=O)c2cccc3nsnc23)cc(C(=O)O)c1	i
O=C(NCc1ccc(Cl)cc1)c1ccc(CN2C(=O)NC3(CCOCC3)C2=O)cc1	i
Cc1noc(-c2ccn3c(CNC(=O)C(C)c4ccccc4)nnc3c2)n1 (stereo not given)	28µM*
Cc1ccc(C(C)C)c(OCC(=O)N2CCN(c3ncccn3)CC2)c1	i
Cc1c(F)cc(C(N)=O)cc1NS(=O)(=O)c1cc(F)ccc1F	i
COc1cnc(CSc2nc(C)cc(C)n2)cc1OCC(=O)N1CCc2ccccc21	i
Cc1ccc(C)c(N2CCN(C(=O)c3cnn(-c4ccccc4Cl)c3C3CCN(C(=O)OC(C)(C)C)CC3)CC2)c1	i
Cc1nc2cc(NC(=O)c3cc(S(=O)(=O)Nc4ccc(C)c(C)c4)ccc3Cl)ccc2o1	i
Cc1c(Cl)cccc1NC(=O)c1cc2n(n1)CC(c1ccc(Cl)cc1)OC2 (stereo not given)	25µM*
COCC(=O)N1CCc2nc(C)nc(-c3ccc(OC)cc3)c2C1	32µM*
Fc1ccc(COc2ccc(-c3nnco3)cc2)c(Br)c1	i
O=C(NCCc1ccccc1)C1CN(S(=O)(=O)c2cccnc2)CC12CCCCC2 (stereo not given)	i
COc1ccccc1Nc1ncc2c(n1)CN(C(=O)c1cccc(N(C)C)c1)CCN2	i
CC(=O)Nc1ccc(N/C=C(\C#N)c2nc(C3CC3)cs2)cc1	i
CN(c1cc(=O)c2ccnc(-c3cccc(CO)c3)c2o1)C1CCOCC1	40µM*
Cc1nn2c(c1-c1cccnc1N1CCOCC1)N(CCCc1ccccc1)CCC2	i
Cc1ccc(CN2CCC3(CC2)CN(c2ccncn2)CC3CO)o1 (stereo not given)	i
Cc1c(-c2ccc(F)cc2)[nH]c2ccc(CNC(=O)c3cnn(C)c3)cc12	32µM*
Cc1nc2ccc(C(=O)Oc3ccc(C4SCCS4)cc3)cc2nc1C	i
SMILES	KDM5B inh
Cn1ncc2c(C(=O)NCc3ccc(F)cc3)cc(-c3ccc(Cl)nc3)nc21	79µM*
COc1ccc(N2CC(C(=O)NCc3cccs3)NC2=O)cc1 (stereo not given)	i
O=C(CN1CCN(Cc2ccccc2)CC1)N/N=C/c1cccs1	i
COc1ccc(NC(=O)c2c(NC(=O)COc3ccccc3)sc3c2CCC(C(C)(C)C)C3)cc1 (stereo not given)	i
Cc1ccc(-n2cc(C(=O)N3CCc4ccccc4C3)nn2)cc1	i
CCOC(=O)c1cccnc1N1C[C@H]2OC(=O)N(Cc3ccccn3)[C@H]2C1	28µM*
COc1cccc(CNC(=O)[C@@H]2C[C@@H](O)CN2C2CCN(C(=O)Cc3ccc(C)cc3)CC2)c1	i
COc1ccc(-c2ccc3ncc(Nc4ccc(CN5CCN(C)CC5)cc4)n3n2)cn1	i
Cc1cc(C(=O)COC(=O)c2n[nH]c(=O)c3ccccc23)c(C)n1C	i
COc1ccccc1C(=O)NC1(C(F)(F)F)NC(=O)N(CCc2ccccc2)C1=O (stereo not given)	i
O=C(c1ccc(F)cc1)N1CCC(c2nc3ccccc3o2)CC1	i
CC1COc2ccccc2N1C(=O)c1ccc(Cl)cc1 (stereo not given)	i
COc1ccccc1-c1[nH]nc2ncc(C(=O)N3CCNC(=O)C3)nc12	i
O=C1NCc2ccccc2CC12CCN(CCCc1ccccc1)CC2	i
COCCn1c(=O)c2c(n1Cc1ccccc1)CN(Cc1cccnc1OC)CC2	35µM*
COCCN1CCCCCC(O)c2cc(C(=O)N(C)Cc3cccnc3)ccc21 (stereo not given)	i
O=C(c1ccc(F)cc1)N(Cc1cccs1)C1CC1	i
C[C@@H](NC(=O)C[C@@H]1c2nc(NC(=O)CC(C)(C)C)sc2C[C@@H]2[C@](C)(CO)[C@H](O)CC[C@]21C)c1ccccc1	i
N#CC1CCN(C(=O)c2ccc3nnc(-c4cccc(OC(F)(F)F)c4)n3c2)CC1	i
CCCc1cc(CNC(=O)c2ccc(N3CCCC(CNC(C)=O)C3)nc2)on1 (stereo not given)	i
CCOc1ccccc1NC(=O)c1c(NC(=O)COc2ccccc2)sc2c1CCCCC2	i
CCOc1cc(C)c(Cl)cc1S(=O)(=O)N1CCCCC1CC (stereo not given)	i
